Measurements from the supplement of paper PMC10849652.
The full data set covers some 7,900 targets. This sample favours those with a hit. About 0.6% of all pairs of compound and target were hits. A number with no mark means an inactive call.

Columns and labels:
Assay in all cases: log2 fold change, soluble protein after heating vs DMSO (PISA); higher = thermal stabilisation; K562 cells, 10 uM, 30 min; active = over 0.2 and 3.5 SD of the protein, either way, in both replicates (recomputed)
[1] = compound: NC(=O)Nc1cc(-c2cccc(F)c2)sc1C(=O)N[C@H]1CCCNC1
In short: (§1)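 K562 cells (2×10^6 cells/mL) were treated with 10 μM compound for 30 min, and aliquots were heated for 3 min over 48°C-58°C. Pooled aliquots were extracted in PBS with 0.5% NP-40 at 4°C, and the supernatant after 21,000xg for 90 min was measured by TMTpro 16plex LC-MS/MS with channel sums equalised. Reported thermal stability, relative to control samples and from duplicates, is a log2 fold change.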

[2] = compound: NC(=O)c1cnc(N[C@@H]2CCCC[C@@H]2N)nc1Nc1cccc(-n2nccn2)c1
In short: as §1

[3] = compound: NC1(c2ccc(-c3nc4ccn5c(=O)[nH]nc5c4cc3-c3ccccc3)cc2)CCC1
In short: as §1

[4] = compound: NCC(=O)Nc1ccc(-n2nc(C(F)(F)F)cc2-c2ccc3c(ccc4ccccc43)c2)cc1
In short: as §1

[5] = compound: Nc1ccccc1NC(=O)c1ccc(CNC(=O)OCc2cccnc2)cc1 [entinostat]
In short: as §1

[6] = compound: O=C(CCCCCCC(=O)Nc1ccccc1)NO [vorinostat]
In short: as §1

[7] = compound: O=C(CCCCCCNC(=O)c1cnc(N(c2ccccc2)c2ccccc2Cl)nc1)NO [citarinostat]
In short: as §1

[8] = compound: O=C(O)c1ccc2c(c1)nc(Nc1cccc(Cl)c1)c1ccncc12 [silmitasertib]
In short: as §1

[9] = compound: O=C1NC(=O)C(c2cnc3ccccn23)=C1c1cn2c3c(cc(F)cc13)CN(C(=O)N1CCCCC1)CC2
In short: as §1

[10] = compound: c1cc(OCCN2CCCCC2)cc(-c2n[nH]c3ccc(-c4nnc[nH]4)cc23)c1
In short: as §1

Chain of UniProt Q9Y383 (Q9Y383 whole entry, looked up): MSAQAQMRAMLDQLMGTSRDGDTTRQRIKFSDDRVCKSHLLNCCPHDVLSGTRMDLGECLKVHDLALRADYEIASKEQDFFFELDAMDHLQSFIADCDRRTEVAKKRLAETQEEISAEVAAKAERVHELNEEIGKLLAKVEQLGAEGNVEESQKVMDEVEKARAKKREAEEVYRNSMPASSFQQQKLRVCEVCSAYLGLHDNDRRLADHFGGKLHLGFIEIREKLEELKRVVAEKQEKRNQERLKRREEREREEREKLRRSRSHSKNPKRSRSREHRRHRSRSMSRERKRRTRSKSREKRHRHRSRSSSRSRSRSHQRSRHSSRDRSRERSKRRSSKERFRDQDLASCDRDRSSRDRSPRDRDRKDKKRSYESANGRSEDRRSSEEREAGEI
Chain of UniProt Q9NQG6 (Q9NQG6 whole entry, looked up): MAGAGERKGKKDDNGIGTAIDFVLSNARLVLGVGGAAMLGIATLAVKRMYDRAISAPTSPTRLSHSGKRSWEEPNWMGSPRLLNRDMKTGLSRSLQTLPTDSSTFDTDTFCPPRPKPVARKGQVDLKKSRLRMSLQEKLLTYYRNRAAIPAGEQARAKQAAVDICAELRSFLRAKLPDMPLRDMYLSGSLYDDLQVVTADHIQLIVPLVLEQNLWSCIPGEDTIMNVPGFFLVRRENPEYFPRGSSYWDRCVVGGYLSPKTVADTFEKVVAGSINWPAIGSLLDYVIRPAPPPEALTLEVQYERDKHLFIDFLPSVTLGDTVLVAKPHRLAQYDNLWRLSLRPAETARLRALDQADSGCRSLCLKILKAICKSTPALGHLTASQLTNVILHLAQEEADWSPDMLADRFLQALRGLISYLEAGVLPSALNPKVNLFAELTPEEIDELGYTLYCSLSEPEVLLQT
Chain of UniProt P23368 (P23368 whole entry, looked up): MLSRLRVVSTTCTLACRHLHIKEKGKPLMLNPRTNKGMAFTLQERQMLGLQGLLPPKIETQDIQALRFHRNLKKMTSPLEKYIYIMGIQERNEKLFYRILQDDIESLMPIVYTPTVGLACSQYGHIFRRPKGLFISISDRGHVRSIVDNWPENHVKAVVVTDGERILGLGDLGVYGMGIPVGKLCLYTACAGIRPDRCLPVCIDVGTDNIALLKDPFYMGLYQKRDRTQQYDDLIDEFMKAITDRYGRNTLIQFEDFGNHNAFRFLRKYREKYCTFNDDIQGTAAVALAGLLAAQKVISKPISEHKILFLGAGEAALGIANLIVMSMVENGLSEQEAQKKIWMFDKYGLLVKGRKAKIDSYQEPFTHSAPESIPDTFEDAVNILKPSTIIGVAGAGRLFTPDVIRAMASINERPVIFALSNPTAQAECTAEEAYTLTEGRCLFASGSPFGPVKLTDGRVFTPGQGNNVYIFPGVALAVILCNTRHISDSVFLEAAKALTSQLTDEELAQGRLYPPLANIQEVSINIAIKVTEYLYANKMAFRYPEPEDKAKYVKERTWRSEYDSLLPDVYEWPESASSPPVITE
Chain of UniProt O95373 (O95373 whole entry, looked up): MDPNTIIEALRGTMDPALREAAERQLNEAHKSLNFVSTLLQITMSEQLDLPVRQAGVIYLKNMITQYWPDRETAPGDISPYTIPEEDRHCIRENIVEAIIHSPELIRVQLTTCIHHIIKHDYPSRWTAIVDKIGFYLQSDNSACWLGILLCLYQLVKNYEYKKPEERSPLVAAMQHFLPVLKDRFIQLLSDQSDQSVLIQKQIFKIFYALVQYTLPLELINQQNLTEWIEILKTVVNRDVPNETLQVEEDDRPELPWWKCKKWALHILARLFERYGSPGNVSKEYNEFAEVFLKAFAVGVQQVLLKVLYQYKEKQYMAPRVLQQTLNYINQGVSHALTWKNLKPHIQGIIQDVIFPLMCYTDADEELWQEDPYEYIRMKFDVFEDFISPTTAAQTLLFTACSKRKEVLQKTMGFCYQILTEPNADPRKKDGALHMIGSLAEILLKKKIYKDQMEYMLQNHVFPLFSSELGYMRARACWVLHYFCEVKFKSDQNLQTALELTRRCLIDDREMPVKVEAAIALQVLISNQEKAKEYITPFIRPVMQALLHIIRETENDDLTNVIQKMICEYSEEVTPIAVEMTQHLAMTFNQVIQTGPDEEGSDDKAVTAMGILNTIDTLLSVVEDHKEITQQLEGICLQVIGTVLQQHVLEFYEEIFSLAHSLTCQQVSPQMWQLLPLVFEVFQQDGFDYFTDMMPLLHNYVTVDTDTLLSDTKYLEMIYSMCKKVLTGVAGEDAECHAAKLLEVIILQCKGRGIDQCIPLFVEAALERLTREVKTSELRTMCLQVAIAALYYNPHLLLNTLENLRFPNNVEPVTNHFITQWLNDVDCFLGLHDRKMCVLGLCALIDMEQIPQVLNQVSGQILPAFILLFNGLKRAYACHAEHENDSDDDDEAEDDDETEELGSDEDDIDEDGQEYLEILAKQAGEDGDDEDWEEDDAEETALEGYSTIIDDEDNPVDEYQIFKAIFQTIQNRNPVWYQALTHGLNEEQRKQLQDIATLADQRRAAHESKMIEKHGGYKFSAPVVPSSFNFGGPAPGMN
Chain of UniProt Q9Y4K4 (Q9Y4K4 whole entry, looked up): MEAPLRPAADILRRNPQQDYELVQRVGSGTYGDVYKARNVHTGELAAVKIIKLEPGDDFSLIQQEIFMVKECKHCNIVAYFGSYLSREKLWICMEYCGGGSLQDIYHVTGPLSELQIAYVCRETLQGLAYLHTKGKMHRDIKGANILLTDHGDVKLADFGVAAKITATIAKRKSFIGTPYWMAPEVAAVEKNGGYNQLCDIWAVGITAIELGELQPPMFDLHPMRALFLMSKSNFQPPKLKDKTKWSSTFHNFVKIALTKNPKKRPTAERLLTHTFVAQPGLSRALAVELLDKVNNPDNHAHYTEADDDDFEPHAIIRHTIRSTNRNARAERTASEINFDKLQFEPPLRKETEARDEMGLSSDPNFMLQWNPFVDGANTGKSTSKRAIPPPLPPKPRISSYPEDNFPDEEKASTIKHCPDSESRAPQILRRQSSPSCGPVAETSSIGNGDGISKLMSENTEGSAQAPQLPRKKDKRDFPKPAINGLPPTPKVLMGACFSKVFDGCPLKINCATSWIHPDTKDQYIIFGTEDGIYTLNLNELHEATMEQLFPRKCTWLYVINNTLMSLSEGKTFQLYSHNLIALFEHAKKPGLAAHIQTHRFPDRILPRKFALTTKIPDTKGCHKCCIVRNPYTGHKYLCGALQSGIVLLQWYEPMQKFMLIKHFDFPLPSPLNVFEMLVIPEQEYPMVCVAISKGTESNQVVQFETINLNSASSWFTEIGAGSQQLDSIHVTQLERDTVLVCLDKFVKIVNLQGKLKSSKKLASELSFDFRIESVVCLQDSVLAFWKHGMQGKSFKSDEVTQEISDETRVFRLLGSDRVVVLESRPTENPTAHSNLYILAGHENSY
Chain of UniProt P18065 (P18065 whole entry, looked up): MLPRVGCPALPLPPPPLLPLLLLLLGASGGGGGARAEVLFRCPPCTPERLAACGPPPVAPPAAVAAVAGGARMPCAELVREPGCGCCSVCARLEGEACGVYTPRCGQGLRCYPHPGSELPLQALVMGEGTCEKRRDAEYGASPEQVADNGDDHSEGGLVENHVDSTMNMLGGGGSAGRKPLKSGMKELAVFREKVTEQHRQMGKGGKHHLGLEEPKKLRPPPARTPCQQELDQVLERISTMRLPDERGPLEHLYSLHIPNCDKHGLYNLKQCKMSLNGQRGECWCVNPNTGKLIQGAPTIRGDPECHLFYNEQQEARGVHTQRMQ
Chain of UniProt P07948 (P07948 whole entry, looked up): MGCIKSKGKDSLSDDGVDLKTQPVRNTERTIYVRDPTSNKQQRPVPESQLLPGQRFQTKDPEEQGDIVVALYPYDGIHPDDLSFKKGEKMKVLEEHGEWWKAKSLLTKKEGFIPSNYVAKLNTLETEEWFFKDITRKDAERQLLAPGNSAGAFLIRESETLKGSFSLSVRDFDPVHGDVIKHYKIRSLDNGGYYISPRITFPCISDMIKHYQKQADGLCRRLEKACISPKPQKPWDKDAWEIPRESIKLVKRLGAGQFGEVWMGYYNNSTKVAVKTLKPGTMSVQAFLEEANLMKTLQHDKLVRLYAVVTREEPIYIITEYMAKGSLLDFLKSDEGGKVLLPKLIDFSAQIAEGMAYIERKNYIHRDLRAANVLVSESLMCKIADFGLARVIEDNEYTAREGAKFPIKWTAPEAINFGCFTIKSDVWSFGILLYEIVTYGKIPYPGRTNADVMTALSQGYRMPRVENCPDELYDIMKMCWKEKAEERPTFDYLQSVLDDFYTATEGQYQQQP
Chain of UniProt Q8IWB1 (Q8IWB1 whole entry, looked up): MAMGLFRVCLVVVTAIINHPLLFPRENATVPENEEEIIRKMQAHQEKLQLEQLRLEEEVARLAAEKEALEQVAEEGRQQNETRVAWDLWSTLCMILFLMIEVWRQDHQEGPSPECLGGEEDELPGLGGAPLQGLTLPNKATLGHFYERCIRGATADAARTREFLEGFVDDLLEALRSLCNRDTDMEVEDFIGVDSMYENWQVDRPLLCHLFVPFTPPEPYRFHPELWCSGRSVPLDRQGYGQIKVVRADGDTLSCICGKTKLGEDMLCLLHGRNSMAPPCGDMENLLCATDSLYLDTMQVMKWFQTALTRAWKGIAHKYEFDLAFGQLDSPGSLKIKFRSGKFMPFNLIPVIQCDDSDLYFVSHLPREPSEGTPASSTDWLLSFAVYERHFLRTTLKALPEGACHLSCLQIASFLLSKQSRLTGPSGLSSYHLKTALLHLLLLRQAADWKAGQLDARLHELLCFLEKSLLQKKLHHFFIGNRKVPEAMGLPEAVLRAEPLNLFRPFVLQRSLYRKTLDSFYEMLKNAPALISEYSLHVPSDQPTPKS
Chain of UniProt Q9BRT3 (Q9BRT3 whole entry, looked up): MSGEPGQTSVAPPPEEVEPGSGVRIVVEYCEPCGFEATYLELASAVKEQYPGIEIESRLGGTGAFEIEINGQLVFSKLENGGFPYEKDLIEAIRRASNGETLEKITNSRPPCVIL

Target | log2 fold change [1] | log2 fold change [2] | log2 fold change [3] | log2 fold change [4] | log2 fold change [5] | log2 fold change [6] | log2 fold change [7] | log2 fold change [8] | log2 fold change [9] | log2 fold change [10]
LDAH isoform 2 (UniProt Q9H6V9) | -0.049 | 0.018 | 0.979 (active) | -0.041 | 0.014 | -0.011 | 0.061 | 0.014 | -0.16 | -0.057
ME2 (UniProt P23368) | -0.015 | -0.034 | 0.07 | -0.033 | -0.013 | 0.058 | 0.025 | 0.186 | -0.017 | -0.093
KEAP1 (UniProt Q14145) | 0.007 | -0.027 | -0.076 | -0.034 | 0.051 | 0.156 | -0.005 | 0.122 | 0.143 | -0.055
MICU2 (UniProt Q8IYU8) | -0.095 | -0.075 | -0.121 | -0.006 | -0.014 | 0.073 | 0.042 | 0.076 | 0.04 | -0.141
MFN1 (UniProt Q8IWA4) | -0.072 | -0.171 | -0.01 | -0.224 | 0.034 | 0.021 | 0.034 | 0.102 | -0.009 | 0.02
MIEF1 (UniProt Q9NQG6) | -0.001 | -0.14 | -0.215 | -0.034 | 0.056 | 0.019 | 0.073 | 0.006 | 0.031 | -0.01
IGFBP2 (UniProt P18065) | 0.026 | -0.043 | -0.242 | -0.037 | 0.04 | 0.351 | -0.068 | 0.267 | -0.143 | 0.064
LYN (UniProt P07948) | 0.385 (active) | 0.048 | -0.048 | -0.016 | -0.006 | 0.058 | 0.017 | 0.176 | 0.022 | 0.143
KPNA1 (UniProt P52294) | -0.02 | -0.014 | -0.047 | -0.058 | 0.099 | 0.036 | 0.166 | 0.088 | 0.064 | -0.037
LUC7L (UniProt Q9NQ29) | -0.061 | 0.011 | 0.17 | -0.043 | -0.01 | -0.058 | -0.052 | -0.006 | 0.133 | -0.095
LMNA (UniProt P02545) | 0.205 | -0.013 | 0.024 | 0.047 | -0.004 | -0.026 | 0.039 | 0.015 | -0.075 | -0.068
LARP4B (UniProt Q92615) | 0.028 | -0.042 | 0.048 | 0.022 | 0.038 | 0.027 | -0.001 | 0.008 | 0.086 | -0.112
IMMT isoform 4 (UniProt Q16891) | -0.022 | -0.083 | -0.132 | -0.056 | 0.021 | 0.008 | 0.007 | -0.038 | -0.031 | -0.035
LUC7L3 (UniProt O95232) | -0.203 | -0.017 | 0.058 | -0.076 | -0.051 | -0.008 | 0.083 | -0.156 | 0.086 | -0.086
LARP1 (UniProt Q6PKG0) | -0.064 | 0.002 | 0.051 | -0.04 | 0.02 | 0.043 | -0.025 | 0.028 | 0.113 | -0.133
MFSD5 isoform 2 (UniProt Q6N075) | -0.037 | 0.035 | -0.137 | -0.089 | -0.099 | -0.093 | -0.009 | -0.033 | -0.193 | -0.049

Target | log2 fold change [1] | log2 fold change [2] | log2 fold change [3] | log2 fold change [4] | log2 fold change [5] | log2 fold change [6] | log2 fold change [7] | log2 fold change [8] | log2 fold change [9] | log2 fold change [10]
LRPPRC (UniProt P42704) | -0.249 | -0.291 | -0.676 | -0.272 | 0.479 | 0.289 | 0.203 | 0.033 | -0.383 | -0.128
MAP4K5 (UniProt Q9Y4K4) | 0.217 | 0 | -0.002 | -0.097 | -0.012 | 0.074 | 0.02 | -0.09 | 0.073 | 0.026
METTL18 (UniProt O95568) | -0.028 | 0.008 | -0.034 | 0.023 | -0.02 | 0.041 | -0.046 | 0.03 | 0 | -0.016
ITPRIP (UniProt Q8IWB1) | -0.041 | -0.031 | -0.373 (active) | -0.021 | -0.01 | -0.08 | -0.076 | -0.009 | 0.019 | -0.06
MAP1LC3B2 (UniProt A6NCE7) | -0.023 | -0.022 | -0.128 | -0.085 | 0.012 | -0.058 | 0.046 | -0.015 | -0.001 | -0.103
KIF3A (UniProt Q9Y496) | 0.075 | 0.078 | -0.011 | -0.014 | -0.011 | -0.137 | -0.076 | -0.068 | -0.048 | -0.051
MIEN1 (UniProt Q9BRT3) | 0.045 | 0.003 | -0.013 | 0.001 | 0.016 | -0.042 | -0.007 | 0.004 | -0.131 | 0.057
IPO11 isoform 2 (UniProt Q9UI26) | -0.004 | -0.074 | -0.113 | -0.039 | 0.022 | 0.027 | 0.048 | 0.032 | -0.027 | 0.005
IK (UniProt Q13123) | -0.016 | 0.119 | 0.06 | -0.08 | 0.008 | 0.026 | -0.235 | 0.132 | 0.017 | -0.078
LSS (UniProt P48449) | 0.017 | 0.108 | 0.142 | -0.049 | 0.003 | 0.052 | -0.01 | 0.001 | -0.001 | -0.033
LUC7L2 (UniProt Q9Y383) | -0.221 | -0.025 | 0.09 | -0.133 | 0.025 | 0.029 | 0.074 | -0.233 | 0.002 | -0.095
IPO7 (UniProt O95373) | 0.024 | -0.099 | -0.145 | -0.069 | 0.036 | 0.055 | 0.056 | 0.015 | -0.004 | -0.09
MARK3 (UniProt P27448) | -0.125 | -0.181 | -0.006 | -0.113 | 0.064 | 0.139 | 0.103 | -0.02 | -0.017 | -0.317
KRAS isoform 2 (UniProt P01116) | -0.07 | 0.039 | 0.091 | 0.061 | -0.015 | -0.032 | -0.018 | 0.001 | -0.019 | -0.032
LDLR (UniProt P01130) | 0.005 | 0.093 | 0.008 | 0.124 | 0.057 | -0.038 | -0.035 | 0.074 | 0.019 | -0.071
